Assay [1] can be described thus: antimalarial activity against Dd2 strain (AID 2302;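 active = growth inhibition above 50% at the single 2 µM test dose, taken to imply half-maximal potency below 2 µM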;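 also: 0% = DMSO untreated growth and 100% = chloroquine plus artemisinin killed control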). The settings on record: P. falciparum Dd2 in RBCs, LDH growth readout, 72 h; at 2 µM; hits give high values.
Assay [2] in a line: human hepatoma cell viability loss – ATP luminescence, cytotoxicity control for P. falciparum antimalarial project, primary screen (AID 2303;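 active = inhibition above 50%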;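 also: 0% = DMSO wells and 100% = digitonin-killed cells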). The conditions noted are these: HepG2 viability, 24-48 h, at 10 µM, hits give high values.
Assay [3] has as its target L-lactate dehydrogenase (Plasmodium falciparum (isolate CDC / Honduras)) (UniProt Q27743). Kind of assay: PfLDH activity inhibition – cell lysate, 3D7 strain, counter-screen for P. falciparum growth inhibition project (AID 2304).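 Also: 0% = vehicle and 100% = reference inhibitor.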 The conditions noted are these: P. falciparum 3D7 crude extract, LDH APAD/NBT absorbance; at 2 µM; hits give high values.
Assay [4] in a line: inhibition of 3D7 malaria parasite growth – strain 3D7 (AID 2306).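 Also: 0% = DMSO wells and 100% = chloroquine plus artemisinin control wells.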 The conditions noted are these: P. falciparum 3D7 erythrocytic growth, LDH absorbance, 72 h; at 2 µM; hits give high values.
For assay [5], the target named is Calcium-dependent protein kinase 1 (Plasmodium falciparum (isolate 3D7)) (UniProt P62344). Briefly: PfCDPK1 kinase inhibitors, biochemical, TCAMS library (AID 1159585; cut-off not given, nearly all actives have IC50 up to about 0.98 µM;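 also: inhibitors leave more ATP so luminescence rises with inhibition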). The settings on record: recombinant PfCDPK1, Kinase-Glo ATP depletion luminescence. Background: In Kinase-Glo more light means more ATP remaining.
Chain of Calcium-dependent protein kinase 1 (Plasmodium falciparum (isolate 3D7)) (P62344 whole entry, looked up): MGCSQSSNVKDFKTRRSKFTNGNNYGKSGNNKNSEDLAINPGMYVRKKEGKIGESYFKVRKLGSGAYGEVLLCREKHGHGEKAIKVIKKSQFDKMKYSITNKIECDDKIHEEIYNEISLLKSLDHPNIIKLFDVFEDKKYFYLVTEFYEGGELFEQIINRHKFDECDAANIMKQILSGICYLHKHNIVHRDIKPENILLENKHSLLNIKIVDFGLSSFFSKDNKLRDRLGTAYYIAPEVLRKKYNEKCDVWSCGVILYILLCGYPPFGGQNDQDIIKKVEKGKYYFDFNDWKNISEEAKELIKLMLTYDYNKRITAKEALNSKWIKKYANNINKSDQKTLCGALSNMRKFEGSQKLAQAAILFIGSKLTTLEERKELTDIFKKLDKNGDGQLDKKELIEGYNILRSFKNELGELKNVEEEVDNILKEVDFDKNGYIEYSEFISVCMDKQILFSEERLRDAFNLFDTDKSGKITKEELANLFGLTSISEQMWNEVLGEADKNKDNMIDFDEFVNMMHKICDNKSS
The target of assay [6] is Plasmodium falciparum protein kinase 6 (PK6, PF3D7_1337100) (UniProt Q8IDW1). Kind of assay: PfPK6 kinase inhibitors, biochemical, TCAMS library (AID 1159586). The conditions noted are these: recombinant PfPK6, Kinase-Glo ATP depletion luminescence.
Chain of Plasmodium falciparum protein kinase 6 (PK6, PF3D7_1337100) (Q8IDW1 1-305): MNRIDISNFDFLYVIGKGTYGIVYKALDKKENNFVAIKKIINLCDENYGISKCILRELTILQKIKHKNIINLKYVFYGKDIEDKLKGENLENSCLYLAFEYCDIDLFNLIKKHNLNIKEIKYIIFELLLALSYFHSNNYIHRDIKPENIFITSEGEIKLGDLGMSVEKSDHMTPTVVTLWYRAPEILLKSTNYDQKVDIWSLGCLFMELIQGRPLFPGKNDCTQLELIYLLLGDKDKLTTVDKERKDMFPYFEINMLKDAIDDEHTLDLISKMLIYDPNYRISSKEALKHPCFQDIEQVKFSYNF
Assay [7] addresses Protein kinase 7 (PK7), Plasmodium falciparum 3D7 (PF3D7_0213400) (UniProt Q7YTF7). Kind of assay: inhibition of Plasmodium PK7 catalytic activity – biochemical, TCAMS antimalarial set, Kinase-Glo luminescence (AID 1159587). The settings on record: recombinant PfPK7, Kinase-Glo ATP depletion luminescence.
The target of assay [8] is Calcium-dependent protein kinase 4 (Plasmodium falciparum (isolate 3D7)) (UniProt Q8IBS5). Kind of assay: PfCDPK4 kinase inhibitors, biochemical, TCAMS library (AID 1159588; cut-off not given, nearly all actives have IC50 up to about 0.91 µM). The conditions noted are these: recombinant PfCDPK4, Kinase-Glo ATP depletion luminescence.
Chain of Calcium-dependent protein kinase 4 (Plasmodium falciparum (isolate 3D7)) (Q8IBS5 whole entry, looked up): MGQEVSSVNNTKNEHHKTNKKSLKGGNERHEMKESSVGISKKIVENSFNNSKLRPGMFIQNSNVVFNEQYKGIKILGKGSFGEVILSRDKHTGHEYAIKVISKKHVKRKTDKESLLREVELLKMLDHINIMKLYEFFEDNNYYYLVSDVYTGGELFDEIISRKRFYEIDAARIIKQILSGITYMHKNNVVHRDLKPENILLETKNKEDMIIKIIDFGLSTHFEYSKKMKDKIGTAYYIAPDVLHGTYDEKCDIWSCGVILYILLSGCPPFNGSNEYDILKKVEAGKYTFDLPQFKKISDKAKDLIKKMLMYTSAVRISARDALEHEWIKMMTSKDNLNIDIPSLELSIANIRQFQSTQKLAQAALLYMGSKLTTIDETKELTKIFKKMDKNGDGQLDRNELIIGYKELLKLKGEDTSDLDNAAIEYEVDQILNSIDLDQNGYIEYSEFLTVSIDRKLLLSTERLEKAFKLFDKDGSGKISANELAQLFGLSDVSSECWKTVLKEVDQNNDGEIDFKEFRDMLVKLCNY

Structures are written as SMILES. Unmarked numbers belong to inactive results. For some of these results: Measured potencies and affinities stand elsewhere. Activity calls are given as the source filed them. Unless noted, no rule for the calls is given here.

Chain of Protein kinase 7 (PK7), Plasmodium falciparum 3D7 (PF3D7_0213400) (Q7YTF7 1-343): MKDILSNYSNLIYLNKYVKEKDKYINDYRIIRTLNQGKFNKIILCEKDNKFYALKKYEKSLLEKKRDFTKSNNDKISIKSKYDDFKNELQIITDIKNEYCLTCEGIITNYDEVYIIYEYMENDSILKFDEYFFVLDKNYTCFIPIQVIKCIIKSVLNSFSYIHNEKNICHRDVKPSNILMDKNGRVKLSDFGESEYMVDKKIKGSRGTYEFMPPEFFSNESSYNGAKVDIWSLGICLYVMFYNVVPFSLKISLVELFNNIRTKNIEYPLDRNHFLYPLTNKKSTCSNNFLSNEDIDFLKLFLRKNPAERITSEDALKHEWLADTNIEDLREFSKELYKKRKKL
Chain of L-lactate dehydrogenase (Plasmodium falciparum (isolate CDC / Honduras)) (Q27743 whole entry, looked up): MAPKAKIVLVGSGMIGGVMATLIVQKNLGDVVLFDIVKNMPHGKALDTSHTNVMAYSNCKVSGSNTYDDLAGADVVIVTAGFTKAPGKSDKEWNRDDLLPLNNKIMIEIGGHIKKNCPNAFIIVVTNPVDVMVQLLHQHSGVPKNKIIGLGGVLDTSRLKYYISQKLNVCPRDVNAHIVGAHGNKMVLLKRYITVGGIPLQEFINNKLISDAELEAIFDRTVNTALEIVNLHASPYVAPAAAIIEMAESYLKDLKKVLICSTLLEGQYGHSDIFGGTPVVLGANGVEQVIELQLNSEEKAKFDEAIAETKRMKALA

The inhibition is the relative decrease from the control value, in per cent. In the case of `CN1CCN(CCCN(Cc2ccc(-c3ccc(CNCCc4ccccc4)cc3)cc2)C(=O)c2cccs2)CC1`, the growth inhibition in assay [1] is 78% (active); in assay [4] it was 98% (active). For the same compound, the figures for the inhibition in assay [2] and in assay [3] were 32% and 3%, respectively. The outcome in assay [5], in assay [6], in assay [7] and in assay [8] was inactive.

Consider `Cc1cccc2[nH]c(-c3ccc(-c4ccc(CN5CCCC(N)C5)cc4)cc3)nc12` (stereo not given), for which the growth inhibition is 101% (active) in assay [1] and 99% (active) in assay [4]. The inhibition was 33% in assay [2] and -3% in assay [3]. Besides, the result in assay [5], in assay [6], in assay [7] and in assay [8] was inactive.

Turning to `COc1ccccc1NC(=O)OC(COc1ccc(N)cc1)CN1CC=C(c2ccccc2)CC1` (stereo not given), the values for the growth inhibition in assay [1] and in assay [4] were 81% (active) and 90% (active), respectively. Besides, the figures for the inhibition in assay [2] and in assay [3] were 16% and 3%, respectively. The outcome in assay [5], in assay [6], in assay [7] and in assay [8] was inactive.

With `CN1CCCc2ccc(NC(=O)Nc3ccc(Cl)c(Cl)c3)cc2C1`, the growth inhibition is 22% in assay [1] and 89% (active) in assay [4]. Besides, the inhibition was -13% in assay [2] and -2% in assay [3]. The result in assay [5], in assay [6], in assay [7] and in assay [8] was inactive.

As for `CC(CN(C)C)C(=O)Nc1ccc(-c2cccc(-c3nc4ccc(C(F)(F)F)cc4[nH]3)c2)cc1` (stereo not given), the growth inhibition in assay [1] was 85% (active); in assay [4], 101% (active). Further, the inhibition is 30% in assay [2] and -1% in assay [3]. Besides, the outcome in assay [5], in assay [6], in assay [7] and in assay [8] was inactive.

`O=C(C=Cc1ccc(Cl)c(Cl)c1)NCCCCCN1CCC(c2[nH]nc3ccccc23)CC1`: the figures for the growth inhibition in assay [1] and in assay [4] were 29% and 99% (active), respectively. The inhibition in assay [2] was 32%; in assay [3], 0%. The result in assay [5], in assay [6], in assay [7] and in assay [8] was inactive.

Turning to `COc1cc2nc(Nc3ccc4c(c3)OCCO4)nc(N)c2cc1OC`, the growth inhibition in assay [1] was 80% (active); in assay [4], 101% (active). The inhibition in assay [2] is 13%; in assay [3], -3%. Further, the result in assay [5], in assay [6], in assay [7] and in assay [8] was inactive.

Regarding `c1csc(-c2nc(NCC3CCCO3)ncc2-c2ccsc2)n1` (stereo not given), the growth inhibition in assay [1] was 83% (active); in assay [4] it was 89% (active). The figures for the inhibition in assay [2] and in assay [3] were -4% and 1%, respectively. For the same compound, the outcome in assay [5], in assay [6], in assay [7] and in assay [8] was inactive.

On to `Oc1ccc(CCCNc2nc(NCc3cccc4ccccc34)nc(N3CCNCC3)n2)cc1`, for which the results for the growth inhibition in assay [1] and in assay [4] were 4% and 100% (active), respectively. Besides, the inhibition is 9% in assay [2] and -1% in assay [3]. Further, the result in assay [5], in assay [6], in assay [7] and in assay [8] was inactive.

Take `C[C@H](Cc1ccc(C[C@@H](C)NC[C@H](O)c2cccc(Cl)c2)cc1)NC[C@H](O)COc1ccccc1`: the growth inhibition is 60% (active) in assay [1] and 96% (active) in assay [4]. The inhibition is 99% (active) in assay [2] and -2% in assay [3]. Further, the result in assay [5], in assay [6], in assay [7] and in assay [8] was inactive.

As to `Cc1cc(OCCCn2ccnc2)ccc1-c1csc(NC(N)=NCc2ccccc2)n1`, the growth inhibition in assay [1] was 42%; in assay [4], 92% (active). For the same compound, the figures for the inhibition in assay [2] and in assay [3] were 26% and 2%, respectively. The result in assay [5], in assay [6], in assay [7] and in assay [8] was inactive.

On to `CN1CCN(c2ccc(Nc3ccnc4ccc(-c5ccccc5)cc34)cc2)CC1`, for which the growth inhibition in assay [1] and in assay [4] was 101% (active) throughout. Further, the inhibition in assay [2] is 20%; in assay [3], -2%. The outcome in assay [5], in assay [6], in assay [7] and in assay [8] was inactive.

As to `Cc1cccc2[nH]c(-c3cccc(-c4ccc(CNCc5ccccc5)cc4)c3)nc12`, the growth inhibition in assay [1] was 100% (active); in assay [4] it was 99% (active). For the same compound, the inhibition is 33% in assay [2] and -3% in assay [3]. Besides, the outcome in assay [5], in assay [6], in assay [7] and in assay [8] was inactive.

For the compound `Cc1cc(N2CCC(N(C)C)C2)nc(Nc2ccc(Cl)cc2)n1` (stereo not given), the growth inhibition in assay [1] was 17%; in assay [4], 99% (active). Besides, the inhibition in assay [2] is 11%; in assay [3] it was 2%. Besides, the outcome in assay [5], in assay [6], in assay [7] and in assay [8] was inactive.

Regarding `CC(C)CCNCc1ccc(OCc2cccc(COc3ccc(CNCCC(C)C)cc3I)c2)c(I)c1`, the growth inhibition was 49% in assay [1] and 91% (active) in assay [4]. For the same compound, the values for the inhibition in assay [2] and in assay [3] were 99% (active) and 2%, respectively. In addition, the outcome in assay [5], in assay [6], in assay [7] and in assay [8] was inactive.

With `CC(C)NCc1cccc(-c2cccc(NC(=O)c3ccc(C#N)cc3)c2)c1`, the growth inhibition is 20% in assay [1] and 97% (active) in assay [4]. Further, the figures for the inhibition in assay [2] and in assay [3] were 18% and 0%, respectively. Besides, the outcome in assay [5], in assay [6], in assay [7] and in assay [8] was inactive.

Regarding `CC(C)(C)N1CCC(N(Cc2ccc(-c3ccc(C(F)(F)F)cc3)cc2)C(=O)Cn2c(CCc3cccc(F)c3F)cc(=O)c3ccccc32)CC1`, the growth inhibition is 97% (active) in assay [1] and 100% (active) in assay [4]. Also, the figures for the inhibition in assay [2] and in assay [3] were 100% (active) and 4%, respectively. Moreover, the result in assay [5], in assay [6], in assay [7] and in assay [8] was inactive.

As for `COC(=O)c1noc(C)c1I`, the values for the growth inhibition in assay [1] and in assay [4] were 2% and 99% (active), respectively. Also, the values for the inhibition in assay [2] and in assay [3] were 5% and -9%, respectively. Moreover, the result in assay [5], in assay [6], in assay [7] and in assay [8] was inactive.

As to `Cc1nc(-c2cccc(Nc3nccc(NCC(O)c4cccc(C(F)(F)F)c4)n3)c2)cs1` (stereo not given), the growth inhibition in assay [1] is 99% (active); in assay [4], 100% (active). Besides, the inhibition is 14% in assay [2] and 0% in assay [3]. Besides, the result in assay [5], in assay [6], in assay [7] and in assay [8] was inactive.

`CC1=C(C(=O)Nc2ccc(Cl)cc2)C(c2ccncc2)n2nc(C(F)(F)F)nc2N1` (stereo not given): the growth inhibition is 49% in assay [1] and 87% (active) in assay [4]. The inhibition in assay [2] was 25%; in assay [3], -5%. Besides, the outcome in assay [5], in assay [6], in assay [7] and in assay [8] was inactive.

These data come from PubChem BioAssay.
